4MU fluor: compound fluoresces in the 4-MU spectral region | compound autofluorescence, 340/450 nm, 4-MU equivalents; stronger effect = higher value | max dye-equivalent concentration, M | 11% of 59,000 active | AID 589; in the data active = max dye-equivalent concentration above about 10 nM; inconclusive = mostly about 1.1 nM to 9.6 nM
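Compounds in 100 mM Tris, pH 8.0, sat 15 min at room temperature before fluorescence was read at 340 nm excitation/450 nm emission; a per-plate six-point 4-MU standard curve converted signals to dye-equivalent concentration at each compound concentration.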
HSD17B inhib: HSD17B dehydrogenase inhibition. recombinant HSD17B10, NADH fluorescence kinetic. 7.6% of 75,000 active. Potency, µM (highest dose often 57.1 µM), actives largely listed as inhibitors. Q99714;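 also: the protocol describes HADH2 (HSD17B10) and not the HSD17B4 of the title; nearly all actives have a fitted effect of over 70% in size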
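His-tagged E. coli-expressed HADH2 at 20 nM in 100 mM Tris-HCl pH 9.0 with 0.01 % Tween-20, preincubated 15 min with compound at room temperature. Reaction with 1 mM NAD+ and 90 uM beta-hydroxybutyryl coenzyme A; NADH fluorescence (360/450 nm) read kinetically over 4 min, last minus first point.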
GBA mod: modulators of human glucocerebrosidase | purified enzyme, resorufin glucoside fluorescence (screen aimed at inhibitors), 20 min | 1.1% of 48,000 active | Potency, µM | P04062; in the data active = potency below about 15 µM; inconclusive = mostly about 16 µM to 33 µM;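 also: the screen sought inhibitors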
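Normal human glucocerebrosidase (0.2 nM final) was assayed with resorufin β-D-glucopyranoside (30 uM final) in 50mM citric acid/KH2PO4, 10mM sodium taurocholate, 0.01% tween-20, pH 5.9. Compounds were titrated; fluorescence (Ex 548, Em 600) read after 20 min at RT.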
AID923: qHTS Assay for Allosteric/Competitive Inhibitors of Caspase-1: Spectroscopic Profiling in AFC Spectral Region; compound fluorescence, AFC spectral region (405/520 nm); 1.1% of 75,000 active; AID 923, 2007; Potency, µM (doses to about 57.5 µM), most hits filed as activators
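Titrations up to 57 uM read every 20 sec for 3 min (405/520 nm) with 50 nM caspase 1 and 5 uM Ac-WEHD-AFC, pH 7.5 HEPES buffer. Fluorescence-vs-time intercept gave baseline, scaled against on-plate AFC standard.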
A350 fluor: A350 region autofluorescence. Compound autofluorescence, 340/450 nm, Alexa 350 dye-equivalents; stronger effect = higher value. max dye-equivalent concentration, M. 11% of 59,000 active. AID 590; in the data active = max dye-equivalent concentration above about 10 nM; inconclusive = mostly about 1.1 nM to 9.6 nM
HADH2 inhib: HADH2 (human) dehydrogenase inhibition | Q99714 | recombinant HADH2, NADH fluorescence, beta-hydroxybutyryl-CoA | AID 886 | Potency, µM (highest dose often 57.1 µM), most hits filed as inhibitors | 3.4% of 73,000 active; also: nearly all actives have a fitted effect of over 60% in size
Target sequence (Q99714 whole entry, looked up, one chain of several): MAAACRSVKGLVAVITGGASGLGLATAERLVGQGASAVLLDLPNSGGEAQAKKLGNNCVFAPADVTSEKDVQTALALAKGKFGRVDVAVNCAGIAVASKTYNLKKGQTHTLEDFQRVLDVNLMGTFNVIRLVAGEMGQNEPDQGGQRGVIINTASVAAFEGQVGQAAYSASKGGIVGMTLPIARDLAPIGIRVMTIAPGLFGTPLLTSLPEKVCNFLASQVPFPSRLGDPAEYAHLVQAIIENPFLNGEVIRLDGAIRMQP
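Read-out: 360 nm excitation, 450 nm emission, kinetic over 4 min. Conditions: His-tagged human HADH2 20 nM, pH 9.0 Tris with Tween-20, 1 mM NAD+, 90 uM beta-hydroxybutyryl-CoA.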
A number is an active result; [ ] = dose if it differs, or a comment. Most compounds without a hit are left out; they make up all but 13% or so of the library. Unless noted, calls follow the shape of the dose curve; as a rule, active = well fitted curve in the direction sought with a large enough effect; inconclusive = small, poorly fitted or top-dose-only effect, or another doubt; inactive = no such curve, though single readings can be large; an effect the other way counts as inactive or inconclusive.

How did CC(C)CSc1nc(N2CCOCC2)c2c(c1C#N)CC(C)(C)SC2 do in these assays?
4MU fluor: inactive; A350 fluor: inactive

How did COc1ccc2cc(CN(CC3COCCO3)S(=O)(=O)c3ccccc3)c(=O)[nH]c2c1 (stereo not given) do in these assays?
4MU fluor: inactive; HSD17B inhib: inactive; GBA mod: inactive; AID923: inactive; A350 fluor: inactive; HADH2 inhib: inactive

Results for CC(C)COP(=O)(c1ccc(N(C)C)cc1)C(O)c1ccccc1F (stereo not given) ?
4MU fluor: inactive; HSD17B inhib: inactive; GBA mod: inactive; AID923: inactive; A350 fluor: inactive; HADH2 inhib: inactive

Results for COc1ccccc1NC(=O)c1oc2ccc(C)cc2c1C ?
HSD17B inhib: inconclusive; AID923: inactive; HADH2 inhib: inconclusive

How did COC(=O)c1ccccc1NC(=O)C1CC(=O)N(c2ccccc2)C1 (stereo not given) do in these assays?
HSD17B inhib: inactive; AID923: inactive; HADH2 inhib: inactive

What do the screens show for `Cc1cccc(-n2nc3c(c2NC(=O)c2ccco2)CSC3)c1C`?
4MU fluor: inactive; HSD17B inhib: inconclusive; GBA mod: inactive; AID923: inactive; A350 fluor: inactive; HADH2 inhib: inconclusive

Results for Cc1cc(-c2nc3ncccc3o2)ccc1N ?
4MU fluor: 3.7e-06M; HSD17B inhib: 16µM; GBA mod: inactive; AID923: inactive; A350 fluor: 2.4e-06M; HADH2 inhib: inconclusive

How did O=C(CN(C(=O)CNS(=O)(=O)c1ccccc1)c1ccc2c(c1)OCCO2)NC1CCCCC1 do in these assays?
4MU fluor: inactive; HSD17B inhib: inactive; GBA mod: 12; AID923: inactive; A350 fluor: inactive; HADH2 inhib: inactive

How did COc1ccc(Cl)cc1NC(=O)Cn1cccc1 do in these assays?
4MU fluor: inactive; HSD17B inhib: inactive; GBA mod: inactive; AID923: inactive; A350 fluor: inactive; HADH2 inhib: inactive

What do the screens show for `COCCCCC(=NOCCN)c1ccc(C(F)(F)F)cc1`?
4MU fluor: inactive; HSD17B inhib: inactive; AID923: inactive; A350 fluor: inactive; HADH2 inhib: inactive

What do the screens show for `Cc1ccc(-c2noc(CN(C(=O)CCCN3C(=O)c4ccccc4C3=O)C(C)C)n2)cc1`?
4MU fluor: 2.4e-08M; HSD17B inhib: inactive; AID923: inactive; A350 fluor: 2.1e-08M; HADH2 inhib: inactive

How did CN(C)CCCN1C(=O)C(=O)/C(=C(/O)c2ccccc2)C1c1ccccn1 (stereo not given) do in these assays?
4MU fluor: inactive; A350 fluor: inactive

What do the screens show for `c1ccc(OCc2nn3c(C4CCCCC4)nnc3s2)cc1`?
4MU fluor: inactive; A350 fluor: inactive

Results for N#CC1=C(N)Oc2n[nH]c(-c3cccs3)c2C1c1cccs1 (stereo not given) ?
4MU fluor: inactive; HSD17B inhib: 13µM; GBA mod: inactive; AID923: inactive; A350 fluor: inactive; HADH2 inhib: inconclusive

How did CCCOC(=O)C1C2C=C[C@]3(CN(CCc4ccccc4)C(=O)[C@H]13)O2 (stereo not given in full) do in these assays?
4MU fluor: 1.9e-08M; HSD17B inhib: inactive; GBA mod: inactive; AID923: inactive; A350 fluor: 2.5e-08M; HADH2 inhib: inactive

What do the screens show for `COc1ccc2cc(CN(Cc3cccnc3)S(=O)(=O)c3ccccc3)c(=O)[nH]c2c1`?
4MU fluor: inconclusive; HSD17B inhib: 25µM; AID923: inactive; A350 fluor: inconclusive; HADH2 inhib: inactive

Results for NC(N)=NCCC[C@H](N)C(=O)O ?
4MU fluor: 3.1e-08M; HSD17B inhib: inactive; AID923: inactive; A350 fluor: 4.2e-08M; HADH2 inhib: inactive

What do the screens show for `CCc1ccccc1N1CSC2=C(C#N)C(c3cc(OC)c(OC)cc3OC)CC(=O)N2C1` (stereo not given)?
4MU fluor: inconclusive; HSD17B inhib: inconclusive; GBA mod: inconclusive; AID923: inactive; A350 fluor: inconclusive; HADH2 inhib: inconclusive

Results for C=CCOC(=O)COc1ccc2c(C)c(CC)c(=O)oc2c1 ?
4MU fluor: inconclusive; HSD17B inhib: inactive; GBA mod: inactive; AID923: inactive; A350 fluor: inconclusive; HADH2 inhib: inactive

Results for N#Cc1ccccc1-c1ccc2ncnc(NCc3cccs3)c2c1 ?
4MU fluor: inactive; HSD17B inhib: 25µM; AID923: inactive; A350 fluor: inactive; HADH2 inhib: inconclusive

Results for COc1ccccc1CN1C(=O)CCC1(C)C(=O)NCc1cccnc1 (stereo not given) ?
4MU fluor: 1.2e-08M; HSD17B inhib: inactive; GBA mod: inactive; AID923: inactive; A350 fluor: 1.3e-08M; HADH2 inhib: inactive

Source: PubChem BioAssay (National Center for Advancing Translational Sciences (NCATS))
